IL1B secr inh – inflammasome signaling inhibition, IL-1 beta readout; THP-1 LPS/ATP IL-1B secretion, AlphaLISA, 16 h; stronger effect = lower value; activity change, % at 57.5 µM; 4.7% of 360,000 active; AID 743279; in the data active = activity change below about -50%; inconclusive = mostly about -30% to -49%
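Secreted IL-1B measured by AlphaLISA bead assay after 16 h compound exposure of THP-1 cells; compounds (final up to 57.5 uM) added 1 h before LPS (250 ng/mL) and ATP (1.25 mM) stimulation; lower signal means less secretion.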
ELG1 DNA repair – ELG1-dependent DNA repair inhibition; Potency, µM (series often up to 46.1 µM), inactives show top-dose activity change, negative = inhibition, hits mostly inhibitors; HEK293T ELG1-luciferase reporter, luminescence, 16 h; DNA damage induced by 5-fluorouridine; 2.3% of 330,000 active; note: potency is the fitted concentration of half-maximal effect; nearly all actives have a fitted effect of over 55% in size
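Quantitative HTS, concentration-response format. 2,000 cells/well co-treated with 5-fluorouridine and compound, 16 hr in 5% CO2 at 37 °C; ONE-Glo luminescence read after 30 min.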
DT40 TDP1 no CPT – qHTS for Inhibitors of human tyrosyl-DNA phosphodiesterase 1 (TDP1): qHTS in cells in absence of CPT. DT40 Tdp1-/- hTDP1 cells, no CPT, ATP luminescence, 48 h. Potency, µM (highest dose often 46.2 µM), for the others: at the highest dose activity change, negative = growth inhibition, actives largely listed as inhibitors. 15% of 420,000 active. AID 686978, 2013; note: potency is the fitted concentration of half-maximal effect; nearly all actives have a fitted effect of over 55% in size
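Stably hTDP1-transfected Tdp1-null chicken DT40 cells were treated with library compounds minus camptothecin and grown for at least 48 hr at 37 °C, after which cellular ATP was quantified by luminescence.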
HT1080 IDH1KD tx – kills HT-1080 cells with IDH1 knockdown; HT-1080 IDH1 knockdown viability, ATP luminescence, 48 h; 2% of 360,000 active; Potency, µM (highest dose often 46.1 µM), without a hit: at the highest dose activity, negative = toxicity, actives largely listed as cytotoxic;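 note: potency is the fitted concentration of half-maximal effect; 0% = DMSO wells and -100% = cell-free medium wells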
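Knockdown cells (IDH1KD HT-1080) received compounds 2 h after plating at 750 cells/well and were kept 48 h at 37 °C in 5% FBS RPMI. A CellTiter-Glo luminescence read gave % activity for curve fitting.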
DT40 TDP1 CPT – DT40-hTDP1 cell growth loss with CPT; chicken DT40 Tdp1-/-;hTDP1 cells + 20 nM CPT, ATP luminescence, 48 h; Potency, µM (top dose mostly 46.2 µM), inactives show top-dose activity change, negative = growth inhibition, actives largely listed as inhibitors; 12% of 420,000 active; AID 686979; note: potency is the fitted concentration of half-maximal effect; nearly all actives have a fitted effect of over 55% in size
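Chicken DT40 Tdp1-/- cells stably complemented with human TDP1 were seeded at 400 cells/well in medium containing 20 nM camptothecin, exposed to pin-transferred compounds, and grown at 37 °C for at least 48 hr. Viability was read as ATP luminescence.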
HT1080NT lethal – kills 2HG-producing HT-1080-NT fibrosarcoma cells. HT-1080-NT fibrosarcoma viability, CellTiter-Glo ATP luminescence, 48 h. Potency, µM (doses to about 46.1 µM), without a hit: top-dose activity, negative = less viability, hits mostly cytotoxic. 1.6% of 360,000 active;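 note: NT is the 2HG producing partner of a matched IDH1 knockdown line; potency is the fitted concentration of half-maximal effect; 0% = DMSO-treated cells and -100% = media-only wells without cells; nearly all actives have a fitted effect of over 55% in size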
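Viability by CellTiter-Glo luminescence after 48 h compound exposure at 37C of HT-1080-NT cells (750/well, RPMI, 5% FBS). % activity scaled between DMSO wells and medium-only wells, then curve-fitted and categorized by curve class.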
An asterisk follows results filed as active; ? = inconclusive; . = no result shown; ! = not active in a repeat; [ ] = dose if it differs, or a comment. Compounds with a hit are over-represented: about 19% of the library has one in this group of screens. Unless noted, calls come from the whole dose curve; as a rule, active = well fitted curve in the direction sought with a large enough effect; inconclusive = small, poorly fitted or top-dose-only effect, or another doubt; inactive = no such curve, though single readings can be large; an effect the other way counts as inactive or inconclusive. Unless noted, % is set by controls: 0 for no effect and ±100 for the full control effect.

SMILES	IL1B secr inh	ELG1 DNA repair	DT40 TDP1 no CPT	HT1080 IDH1KD tx	DT40 TDP1 CPT	HT1080NT lethal
N=c1sccn1Cc1ccccc1F	4	-8%	-12%	2%	2%	8%
O=c1c2ccccc2nc(Cc2ccccc2)n1-c1ccccc1O	-27	1%	-20%	-1%	-6%	-29%
Cc1ccc(Sc2ccc(C=C3C(=O)N(C)C(=O)N(C)C3=O)o2)cc1	-12	13%	18µM*	13%	18µM*	25%
COc1cccc2c1cc([N+](=O)[O-])c1c(C(=O)O)cc3c(c12)OCO3	-58*	.	12µM*!	-7%	18µM*!	1%
Nc1c(C(=O)Nc2cccc(F)c2)sc2nc(-c3cccs3)ccc12	.	.	-29%	.	?	.
O=C(CN1CCCCC1c1cccnc1)c1ccccc1 (centres undefined)	.	.	-10%[9.04 µM]	.	3%[9.04 µM]	.
Cc1ccc(-n2nc3c(N4CCC(C(=O)NCc5ccccc5Cl)CC4)nnc(C)c3c2C)cc1	.	.	5.8µM*	.	15µM*	.
O=C1Nc2ccccc2/C1=C/c1cnc[nH]1	-25	26%	18µM*	?	?	-7%
COCC(C)N(C(=O)CCl)c1c(C)csc1C (centres undefined)	.	.	-17%	.	10%	.
O=C(Nc1ccc(Cl)c(C(F)(F)F)c1)[C@@H]1CC=C[C@@H]2CCN(Cc3ccccc3)C(=O)[C@@H]21	-16	.	?	11%	?	8%
COCCNP(=O)(c1ccccc1)c1nc2ccccc2s1 (centres undefined)	.	14%	.	.	.	.
COc1ccc(C(c2nnnn2C2CCCCC2)N2CCC3(CC2)C(=O)NCN3c2ccccc2)cc1 (centres undefined)	-18	.	?	?	?	?
CC1(C)C2C[C@@H](O)[C@]3(C)C(CC[C@@]4(C)[C@H](c5ccoc5)C[C@H]5O[C@]543)[C@@]2(C)[C@@H](O)C[C@H]1O (some centres undefined)	.	.	-19%[9.04 µM]	.	-18%[9.04 µM]	.
COc1ccc(Cl)cc1NC(=O)C1CCN(c2nnc(C)c3c(C)n(-c4ccccc4)nc23)CC1	.	.	15µM*	.	18µM*	.
CCCOc1ccc(C2SCC(=O)Nc3c2c(C)nn3-c2cccc(C)c2)cc1OC (centres undefined)	.	.	21µM*	.	16µM*	.
COc1ccc(/C=C/C(=O)c2c(O)n(CCC3=CCCCC3)c(=O)[nH]c2=O)cc1OC	-19	-8%	?	2%	?	20%
N#Cc1ccc(NC(=S)N2Cc3ccccc3-n3nncc3C2)cc1	10	.	?	-7%	-26%	-4%
Cc1cccnc1-n1c(-c2ccccc2)nc2ccccc2c1=O	0	-22%	13µM*	2%	13µM*	0%
CCCCNC(=O)C1CCCN(Cc2nc(-c3ccc(Cl)cc3)oc2C)C1 (centres undefined)	.	.	4.1µM*	.	6.5µM*	.
CCC[C@@H]1CC2=CC(=O)CC[C@]2(C)[C@@H]2CC[C@@]3(C)[C@H](CC[C@]3(O)CCC(=O)O)[C@H]12	.	.	-26%	.	-4%	.
COc1ccc(Nc2nc(NC(C)C)nc3ccsc23)cc1OC	-89*	.	18µM*	-26%	18µM*	?
COc1cc(OC)c(/C=C2\C(=O)Nc3ccccc32)c(OC)c1	-2	?	2.6µM*	2.6µM*	2.6µM*	?
Cc1ccc(C)c(NC(=O)Cn2nc(C)c3nn(-c4ccc(Cl)cc4)c(C)c3c2=O)c1	.	.	18µM*	.	23µM*	.

Source: PubChem BioAssay
